# High-throughput results: PubChem, PCMD
# FXIIa mix inh – human factor XIIa inhibitors, primary screen, biochemical, pooled compound mixtures, fluorogenic substrate | purified FXIIa | inhibition, % at 5 µM | 62,000 tested, 0.2% active | AID 684, 2007;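 also: 0% = enzyme without compound and 100% = no enzyme blank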
# CatG inh – human cathepsin G inhibitors, primary screen, biochemical, pooled compound mixtures, AMC fluorescence; P08311; purified enzyme, AMC-tetrapeptide fluorescence; inhibition, % at 5 µM (by protocol); 62,000 tested, 0.2% active;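 active = inhibition above 20% in each of the two mixture wells holding the compound; inactive = inhibition of 20% or less in either well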;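 also: 0% = enzyme control without mixture and 100% = blank lacking enzyme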
# Target sequence (P08311 21-244 limits assumed): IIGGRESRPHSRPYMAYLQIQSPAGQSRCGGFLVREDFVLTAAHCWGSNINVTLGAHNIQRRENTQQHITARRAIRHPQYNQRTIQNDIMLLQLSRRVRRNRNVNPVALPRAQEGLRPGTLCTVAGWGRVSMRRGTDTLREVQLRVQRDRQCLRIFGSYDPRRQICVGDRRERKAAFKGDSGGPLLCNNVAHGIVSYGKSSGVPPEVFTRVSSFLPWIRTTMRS
# FXIa mix inh – FXIa protease inhibitors in compound pools, primary screen, biochemical, 10-compound mixtures; Coagulation factor XI (Homo sapiens), P03951; AID 680, 2007; purified FXIa, fluorogenic substrate, pooled mixtures; inhibition, % at 5 µM; 62,000 tested, 0.19% active;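 also: each value is inhibition by a whole ten-compound pool holding the compound; 0% = enzyme with no mixture and 100% = wells lacking enzyme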
# C1s inh – complement C1s protease inhibitors, primary screen, biochemical, 10-compound mixtures | 62,000 tested, 0.16% active | mean inhibition % of two 10-compound mixtures (active compounds read high), % at 5 µM (by protocol) | purified C1s, fluorogenic AMC substrate, pooled mixtures | Complement C1s subcomponent (Homo sapiens), P09871;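 active = inhibition above 20% in each of the two 10-compound mixture wells holding the compound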;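 also: 0% = enzyme wells lacking compound mixture and 100% = no-enzyme blank wells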
# The depositor's hits bear a star. Most compounds without a hit are left out; they make up all but 0.5% or so of the library. Rule as the data show it, unless noted: active = inhibition above about 20% (passing the limit was not always enough); inactive = the rest.
SMILES,FXIIa mix inh,CatG inh,FXIa mix inh,C1s inh
COc1ccc(C2=Nn3c(nnc3-c3ccccc3)SC2)cc1OC,2.8,5.6,9.7,-0.2
CN(C)S(=O)(=O)Nc1ccc2c(c1)OCO2,1.0,-0.3,24.2*,-5.0
Cc1ccc(NC(=O)c2ccc(S(=O)(=O)NCC3CCCO3)cc2)cc1 (configuration not stated),22.0*,-8.5,-1.5,-25.8
COc1ccc(C2C(C(=O)NCC3CCCO3)c3cc(OC)c(OC)cc3C(=O)N2C)cc1OC (configuration not stated),4.4,-10.9,-1.3,-85.9
COc1ccc(OC)c(C(=O)CSc2nc3c(c(=O)n(C)c(=O)n3C)n2C(C)C)c1,-1.4,-6.0,-2.8,-31.7
COc1ccc(Cl)cc1NC(=O)CCN1CCN(c2ccccc2C)CC1,-13.1,11.2,5.0,66.8*
CCOC(=O)N1CCN(C(=O)c2ccc3c(=O)n(Cc4ccc(OC)cc4)c(=S)[nH]c3c2)CC1,-18.1,5.5,-1.6,-12.8
O=C(c1ccco1)N1C(=O)c2cccc3cccc1c23,4.6,14.5,4.2,25.4*
COCC(=O)N(C)C1(c2nnnn2CCOC(=O)Nc2cccc3ccccc23)CCCC1,4.9,-3.3,22.3,-16.3
Fc1cccc(CN2CCN(c3ncccn3)CC2)c1,1.4,9.7,3.0,9.8
CCOC(=O)Cn1cnc2sc3c(c2c1=O)CCC3,56.9*,-8.1,2.1,-5.7
O=C(CN1CCOCC1)Nc1cccc(Cl)c1Cl,3.8,10.0,6.5,13.8
CCOn1c(=O)c(-c2cc3ccccc3o2)[n+]([O-])c2ccccc21,-13.4,6.1,24.4*,3.4
O=C(Oc1ccc(Cl)cc1N1C(=O)CCC1=O)c1ccco1,3.4,20.1,14.0,26.3*
CCOC(=O)c1cc(NC(=O)c2c(C)noc2C)cc(C(=O)OCC)c1,-2.4,-1.5,0.8,-0.3
CN(C)c1oc(-c2ccc(OCc3ccccc3)cc2)nc1C#N,6.4,8.0,22.5*,13.6
CN(C)c1ccc(NC(=O)Cn2cc3c(n2)CCCC3)cc1,7.9,6.2,-2.7,2.9
CCOC(=O)N1CCN(C(=O)c2ccc3c(=O)n(Cc4ccccc4)c(=S)[nH]c3c2)CC1,-3.6,-1.7,57.2*,-5.4
O=C(COC(=O)c1cnccn1)c1ccc(OC(=O)c2ccccc2)cc1,-10.1,9.2,11.7,26.4*
CSc1nnc(-c2sc3cc(Cl)ccc3c2Cl)n1C,0.0,0.7,10.5,-38.6
CC(=O)Nc1cccc(NC(=O)Nc2ccc(C(C)=O)cc2)c1,24.0,25.3,25.3*,-5.5
COc1cccc(C(=O)Nc2cc(=O)n(C)c(=O)n2C)c1,-5.2,-6.7,4.3,-25.6
CCN(CC)CCN=C1CCCc2ccccc2N1,-2.7,9.6,1.9,13.0
